Reference: patent US20220289795, “EFFICIENT METHOD FOR PREPARING PPR PROTEIN AND USE OF THE SAME” (EditForce, Inc., published 2022)

Target: T1, v3.1_PPR16 (Artificial Sequence)
T1 chain: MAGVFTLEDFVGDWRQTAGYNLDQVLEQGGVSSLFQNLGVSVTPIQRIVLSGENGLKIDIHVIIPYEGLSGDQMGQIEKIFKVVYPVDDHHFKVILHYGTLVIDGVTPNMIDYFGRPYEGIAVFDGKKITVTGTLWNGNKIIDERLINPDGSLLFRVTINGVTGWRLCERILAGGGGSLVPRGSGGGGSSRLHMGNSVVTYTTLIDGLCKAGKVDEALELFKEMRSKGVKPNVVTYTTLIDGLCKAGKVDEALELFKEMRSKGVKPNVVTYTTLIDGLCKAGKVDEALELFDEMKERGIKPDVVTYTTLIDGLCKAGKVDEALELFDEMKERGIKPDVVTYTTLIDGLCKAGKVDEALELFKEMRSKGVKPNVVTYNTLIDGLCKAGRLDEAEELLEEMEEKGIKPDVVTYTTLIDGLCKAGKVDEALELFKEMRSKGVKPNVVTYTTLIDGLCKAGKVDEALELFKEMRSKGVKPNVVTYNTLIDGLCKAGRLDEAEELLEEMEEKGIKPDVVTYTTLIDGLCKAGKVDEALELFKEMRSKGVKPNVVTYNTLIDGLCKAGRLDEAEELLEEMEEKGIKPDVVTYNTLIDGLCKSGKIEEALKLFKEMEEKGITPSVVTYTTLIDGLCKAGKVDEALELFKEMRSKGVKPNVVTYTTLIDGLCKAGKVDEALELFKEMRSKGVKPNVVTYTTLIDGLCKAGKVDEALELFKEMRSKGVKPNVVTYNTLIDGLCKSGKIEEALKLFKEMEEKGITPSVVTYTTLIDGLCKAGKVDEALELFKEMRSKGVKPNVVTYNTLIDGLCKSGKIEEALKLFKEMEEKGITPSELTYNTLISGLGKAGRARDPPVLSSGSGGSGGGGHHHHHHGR
Experiment: RPB-ELISA
Settings: tags: N-terminal luciferase, C-terminal 6xHis; label: 5'-biotin; ssRNA
Protocol: RNA probes consisting of a designed 30-base sequence containing 18 bases of the target sequence and modified by biotinylation at the 5′ end (RNA_1, RNA_2, RNA_3, RNA_4, and RNA_5, SEQ ID NOS: 61 to 65) were synthesized (Grainer). To a streptavidin-coated plate (Thermo fisher), the 5′-end biotinylated RNA probes were added, reaction was allowed at room temperature for 30 minutes, and the plate was washed with a lysis buffer (20 mM Tris-HCl, pH 7.6, 150 mM NaCl, 5 mM MgCl₂, 0.5% NP-40, 1 mM DTT, 0.1% BSA). For background measurement, wells to which RNA was not added, but 100 μL of the lysis buffer, 1 μL of 100 mM DTT, and 1 μL of 40 unit/4 RNase inhibitor (Takara, 2313A) were added were also prepared. Then, 200 μL of a blocking buffer (20 mM Tris-HCl, pH 7.6, 150 mM NaCl, 5 mM MgCl₂, 0.5% NP-40, 1 mM DTT, 1% BSA) was added, and the plate surface was blocked at room temperature for 30 minutes. Then, 100 μL of E. coli lysate containing luciferase-fused PPR protein having a luminescence level of 1.5×10⁸ LU/μL was added to each well, and the binding reaction was allowed at room temperature for 30 minutes. The well was washed 5 times with 200 μL of a washing buffer (20 mM Tris-HCl, pH 7.6, 150 mM NaCl, 5 mM MgCl₂, 0.5% NP-40, 1 mM DTT). […] The background (luminescence signal value obtained with adding the PPR protein and without adding RNA) was subtracted from the luminescences of the samples to which a solution containing each RNA and PPR protein was added, and the obtained values were used as the binding powers between the PPR protein and RNA.
By using the V3.1 motif, PPR proteins for the same 23 kinds of target sequences were similarly prepared (SEQ ID NOS: 411 to 433 for the nucleotide sequences, and SEQ ID NOS: 434 to 456 for the amino acid sequences), and bindings of all the combinations were analyzed by using RPB-ELISA. The experimental method was the same as that used in Example 3.
In the case of GUGGGGGUGGUAGGAAAU, the binding signal is reported as 22.6 log2 luminescence. Sequence GGUGGUGAGGCCCUGGGC has a binding signal of 20.6 log2 luminescence.
